This is a sample that favours compounds with a hit; in the whole collection about 3.5% have one here.
Pf apPOL block: Pf-apPOL DNA polymerase inhibition | Recombinant Pf-apPOL, molecular beacon fluorescence, 1.5 h | inhibition, % at 10 µM | actives 0.25% (n = 210,000)
mHTT-CaM PPI inh: disrupts binding of mutant huntingtin to calmodulin; inhibition, % at 15 µM; P42858; AlphaScreen His-mHTT/GST-CaM binding, luminescence; actives 3.6% (n = 190,000)
Large screens that a line does not name were inactive; ! = a repeat was not active. Cut-off read from the data, not from the text of the source: active = inhibition above about 50%; inactive = the rest.

Cc1ccnc(NC(c2ccccc2C)c2ccc3cccnc3c2O)c1 (stereo unspecified)	mHTT-CaM PPI inh 99.0
COc1ccc(CCNC2CC(=O)N(C3CCCCC3)C2=O)cc1OC (stereo unspecified)	none
Nc1ccc(Cl)cc1C(O)c1ccccc1 (stereo unspecified)	none
Cc1cccc(C)c1NS(=O)(=O)c1ccc(NS(C)(=O)=O)cc1	none
c1ccc(C2=NC(c3ccccc3)(c3ccccc3)c3ccccc3N2)cc1	mHTT-CaM PPI inh 61 (no result: Pf apPOL block)
CCc1nc(N2CCCC2=O)sc1C(=O)N1CCN(c2cc(C)ccc2C)CC1	mHTT-CaM PPI inh 95
COC1=CC(=O)C=C(OC)C1=O	none (no result: mHTT-CaM PPI inh)
COC(=O)c1cnc2nc(C)ccc2c1Nc1cccc(Cl)c1	none
Cc1ccc(OCCn2cc(/C=C/C(=O)O)c3ccccc32)cc1	none
COc1ccc(/C=C2\SC(=O)N(CCN)C2=O)cc1OC	none
Cc1cc(C)cc(C(=O)NCc2[nH]nc3ccccc23)c1	none
O=C(Nc1ccccc1F)C1CC(=O)N(c2ccc(Br)cc2)C1 (stereo unspecified)	none
CCOc1cc2c(c([N+](=O)[O-])c1)NC(C1CC=CCC1)C1CC=CC21 (stereo unspecified)	mHTT-CaM PPI inh 71
CCn1cc2c3c(cccc31)CN(C(=O)COc1ccccc1)CC2	mHTT-CaM PPI inh 75.5
Cc1ccc(C)c(-c2csc(Nc3ncccn3)n2)c1	none
O=C(Nc1ccc2c(c1)OCO2)C(=O)NC(c1ccccc1)c1ccccc1	none
COc1cccc(N=Cc2cc([N+](=O)[O-])cc(OC)c2O)c1	mHTT-CaM PPI inh 76
O=c1nc(/C=C/c2ccc(-c3ccccc3[N+](=O)[O-])o2)cc(C(F)(F)F)[nH]1	mHTT-CaM PPI inh 90
Cc1ccccc1NC(=O)C1CCCN(c2cnn(C)c(=O)c2)C1 (stereo unspecified)	none
Cc1ccc(C)c(N2CCN(Cc3ccc(-c4ccccc4[N+](=O)[O-])o3)CC2)c1	mHTT-CaM PPI inh 70
O=C(O)CN1C(=O)/C(=C\c2ccco2)SC1=S	none (no result: Pf apPOL block)
Cc1nc(N2CCOCC2)nc(Nc2cccc(Cl)c2)c1[N+](=O)[O-]	none
Nc1nonc1-c1noc(-c2ccco2)n1	none (no result: Pf apPOL block)
COc1ccc(OC)c(CCC(=O)O)c1	none
C#CCN1C(=O)C(O)(CC(=O)c2ccc3c(c2)CCCC3)c2ccccc21 (stereo unspecified)	none
O=C1CC(c2ccccc2Cl)CC2=C1C(c1coc3ccccc3c1=O)Nc1ccccc1N2 (stereo unspecified)	none
CC(C)N(C(=O)c1ccc(C(=O)NC(C)(C)C)cc1)C(C)C	none
Cn1ccc2c(N3CCCCC3)cc3c(c21)C1CCC3C1 (stereo unspecified)	mHTT-CaM PPI inh 77.6
CC(C)C[C@H]1COc2cccc(N3CCCC3)c2S(=O)(=O)N1	none
O=C(c1ccc(F)cc1)N(C(=O)c1ccc(F)cc1)C1=NCCS1	none
CCC(C)NC(=O)c1ccc(-c2ccccc2)nc1 (stereo unspecified)	none
Cc1cc(Cl)ccc1N(CC(=O)Nc1ccc(C(C)C)cc1)S(C)(=O)=O	none
COc1cccc(Nc2ncc3c(n2)CCN(Cc2ccc(N(C)C)cc2)C3)c1	mHTT-CaM PPI inh 73
CCOC(=O)c1cnc2nc(C)ccc2c1Nc1cc(F)ccc1Cl	none
CN(C)CCCn1c(=N)n(CC(O)c2ccc(Br)cc2)c2ccccc21 (stereo unspecified)	none
O=C(Nc1ccc(-c2nc3ccccc3s2)cc1)c1ccc([N+](=O)[O-])o1	none
O=C1NC(c2ccccc2[N+](=O)[O-])Nc2sc3c(c21)CCCC3 (stereo unspecified)	mHTT-CaM PPI inh 58
CCCC(C(=O)O)N1C(=O)C(=CC=Cc2ccco2)SC1=S (stereo unspecified)	Pf apPOL block 92.5, mHTT-CaM PPI inh 83.6
Brc1ccc(C2=CSC3=NCCN23)cc1	none
Cc1ccccc1NC1=C(N)C(=O)c2ccccc2C1=O	mHTT-CaM PPI inh 59
CCC(=O)Nc1cccc(-c2noc(C3CCCN(C(=O)c4cccc(F)c4)C3)n2)c1 (stereo unspecified)	none
Cc1ccc(CN2CCN(C3CCN(C(=O)Nc4ccccc4C)CC3)C2=O)cc1	none
OC(C#CC1CC1)c1ccco1 (stereo unspecified)	mHTT-CaM PPI inh 100.2
CSc1cccc(NC(=O)N2CC3CCCN3c3ccccc32)c1 (stereo unspecified)	mHTT-CaM PPI inh 81
CCC(C)c1ccc(OCCCN2CCN(C)CC2)cc1 (stereo unspecified)	none
Cc1cccc(NC(c2ccc(F)cc2)c2ccc3cccnc3c2O)n1 (stereo unspecified)	mHTT-CaM PPI inh 100
CCCC1C(C#N)=C(N)SC(N)=C1C#N	none
Cc1cccc(NC(=O)N2CC3CCCN3c3ccccc32)c1C (stereo unspecified)	none
N#Cc1c(Nc2ccc(F)cc2)sc2c(O)cc(=O)[nH]c12	mHTT-CaM PPI inh 51
CN(C)CCNc1nc(-c2ccncc2)nc2c1CCC2	none
CC(C)C(=O)N1CCCC(c2ccnc(Nc3cccc(F)c3)n2)C1 (stereo unspecified)	none
CCCCC[C@H](C)N1C[C@H](COCc2ccccc2)Oc2cc(N3CCC[C@H]3C(N)=O)ccc2S1(=O)=O	none
CN1CC=C2C(C#N)=C(N)C(C#N)(C#N)C(c3ccccc3)C2C1 (stereo unspecified)	none
N#CC1=C(N)C(C#N)(C#N)C(c2ccccc2)C2CCCC=C12 (stereo unspecified)	none
CCCC1(C)N=C(c2ccc(OCC)cc2)CC(c2ccccc2O)N1 (stereo unspecified)	none
COc1cccc(C2C=C(c3ccc(Br)cc3)Nc3nnnn32)c1OC (stereo unspecified)	none
O=C(Nc1nc(-c2ccccn2)cs1)c1ccc(Br)s1	mHTT-CaM PPI inh 100
O=C(c1ccc(N2CCNC(c3ccccc3)C2)nc1)N1CCc2ccccc2C1 (stereo unspecified)	mHTT-CaM PPI inh 71
COc1ccc(S(=O)(=O)Nc2ccc(CSc3ccccc3)cc2C)cc1OC	none
O=C(c1ccccn1)N1CCCC2(C1)Nc1ccccc1NC2=NCc1ccccc1 (stereo unspecified)	none
COc1cc(OC)c2ccc(=O)oc2c1C(CC(=O)N1CCCCC1)c1ccc2c(c1)OCO2 (stereo unspecified)	none
Cc1noc(C2CN(C(=O)c3ccc4ncsc4c3)C2)n1	none
CCOc1ccccc1NC(=O)c1cc(S(=O)(=O)NCCc2ccc(Cl)cc2)ccc1F	mHTT-CaM PPI inh 56
CNC(=O)Nc1ccc(C2(C(=O)N3CCN(c4cccc(Cl)c4)CC3)CCC2)cc1	mHTT-CaM PPI inh 67
Cc1ccc(C2=NN(C(=O)CN3CCC(C(N)=O)CC3)C(c3ccc(C)cc3)C2)cc1 (stereo unspecified)	mHTT-CaM PPI inh 57.2
O=C(O)c1ccc(-c2ccccc2F)o1	none
COc1cc(NC(=O)N2CCn3cccc3C2Cc2ccccc2)cc(OC)c1 (stereo unspecified)	none
CC(=O)N(CCC1(c2ccccc2)CCOC(C)(C)C1)Cc1ccc(N(C)C)cc1 (stereo unspecified)	mHTT-CaM PPI inh 75.2
CCOc1ccc(/C=C2\SC(=NS(=O)(=O)c3ccc(C)cc3)NC2=O)cc1	mHTT-CaM PPI inh 51
CCN1CCC2(CC1)N=C(c1ccc(C)cc1)CC(c1cc(Br)ccc1O)N2 (stereo unspecified)	mHTT-CaM PPI inh 65
Cc1cccnc1NC(=O)c1c(O)c2cccc3c2n(c1=O)CC3	mHTT-CaM PPI inh 80
CC(C)Cn1c(C2CCN(C(=O)c3c[nH]c4ccccc34)C2)nc2ccncc21 (stereo unspecified)	none
CC(C)(C)c1ccc(C2=NC(=O)C(CC(=O)O)S2)cc1 (stereo unspecified)	none (no result: mHTT-CaM PPI inh)
CCC(=O)N1CCc2c(c(COCc3ccc(C)cc3)nn2C)C1	none
C[N+]1(CC(O)COc2ccc(Br)cc2)CCOCC1 (stereo unspecified)	none
CC[C@H]1C(c2cccc(C)c2)=NN(c2ccccc2)[C@@H]1CO	none
COc1ccc2c(C)nc(Nc3nc4ccccc4c(=O)[nH]3)nc2c1	none
CC(=O)N(C1=C(NC2CCCCC2)C(=O)c2ccccc2C1=O)c1ccc(F)c(F)c1	none
